Experimental data: PubChem BioAssay AID1159580 (chemical genetic matrix, 2015)
Several values for one entry are separate records, joined by “and”; a condition that tells them apart may be missing. Equal entries are not always repeated. Screen size: about 5,500 compounds; about 2,000 (36%) were called active. Not shown: some 18% with an inconclusive outcome. Rule as the data show it: active = normalized growth mostly below about 0.91 (no sharp cut-off); inconclusive = no clear call, values can overlap the other calls; inactive = mostly above about 0.92. The list shows a part of the results.

Assay: chemical genetic growth profiling, strain panel (AID 1159580);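 also: tested at 20 µM; growth read once vehicle control cultures reached saturation at 30 °C; 1 = growth at the plate median or of vehicle wells; lower values mean less growth of the strain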
Conditions: S. cerevisiae deletion strains, growth OD

Measured: normalized growth

CCCCCCOc1ccccc1C(N)=O
inactive: locus YAL021C, strain ccr4, stronger effect = lower value 1.04 | locus YAL030W, strain snc1, stronger effect = lower value 0.939 | locus YBR231C, strain swc5, stronger effect = lower value 0.922 | locus YBR279W, strain paf1, stronger effect = lower value 0.934 | locus YCR088W, strain abp1, stronger effect = lower value 0.94 | locus YDL005C, strain med2, stronger effect = lower value 0.964 | locus YDL040C, strain nat1, stronger effect = lower value 0.948 | locus YDR001C, strain nth1, stronger effect = lower value 0.949 | locus YDR069C, strain doa4, stronger effect = lower value 0.989 | locus YDR195W, strain ref2 1.05 | locus YDR334W, strain swr1, stronger effect = lower value 0.959 | locus YDR335W, strain msn5, stronger effect = lower value 0.956 | locus YEL037C, strain rad23, stronger effect = lower value 0.943 | locus YEL061C, strain CIN8 (second series), stronger effect = lower value 0.935 | locus YER016W, strain bim1, stronger effect = lower value 0.928 | locus YER111C, strain swi4, stronger effect = lower value 0.941 | locus YFR010W, strain ubp6, stronger effect = lower value 0.985 | locus YGL167C, strain pmr1, stronger effect = lower value 0.92 | locus YGL173C, strain kem1, stronger effect = lower value 0.939 | locus YGL227W, strain vid30, stronger effect = lower value 0.947 | locus YHR013C, strain ard1, stronger effect = lower value 0.916 | locus YHR027C, strain rpn1, stronger effect = lower value 0.945 | locus YHR079C, strain IRE1, stronger effect = lower value 0.924 | locus YJL092W, strain hpr5, stronger effect = lower value 0.919 | locus YJL115W, strain asf1, stronger effect = lower value 0.96 | locus YJL154C, strain vps35, stronger effect = lower value 0.959
active: locus YAL013W, strain DEP1, stronger effect = lower value 0.662 | locus YAL026C, strain drs2, stronger effect = lower value 0.75 | locus YBL061C, strain skt5, stronger effect = lower value 0.893 | locus YBR009C, strain hhf1, stronger effect = lower value 0.862 | locus YBR021W, strain FUR4, stronger effect = lower value 0.84 | locus YBR023C, strain chs3, stronger effect = lower value 0.81 | locus YBR171W, strain sec66, stronger effect = lower value 0.857 | locus YBR229C, strain ROT2, stronger effect = lower value 0.86 | locus YCL011C, strain gbp2, stronger effect = lower value 0.897 | locus YCL016C, strain dcc1, stronger effect = lower value 0.874 | locus YCL029C, strain bik1, stronger effect = lower value 0.38 | locus YCL069W, strain vba3, stronger effect = lower value 0.849 | locus YDL035C, strain GPR1, stronger effect = lower value 0.553 | locus YDL074C, strain BRE1, stronger effect = lower value 0.443 | locus YDL101C, strain DUN1, stronger effect = lower value 0.505 | locus YDL134C, strain PPH21, stronger effect = lower value 0.513 | locus YDL185W, strain tfp1, stronger effect = lower value 0.636 | locus YDL192W, strain arf1, stronger effect = lower value 0.654 | locus YDR101C, strain arx1, stronger effect = lower value 0.655 | locus YDR137W, strain rgp1, stronger effect = lower value 1.39 [resistant] | locus YDR150W, strain NUM1, stronger effect = lower value 0.744 | locus YDR159W, strain sac3, stronger effect = lower value 0.784 | locus YDR162C, strain NBP2, stronger effect = lower value 0.338 | locus YDR297W, strain sur2, stronger effect = lower value 0.914 | locus YDR318W, strain mcm21, stronger effect = lower value 0.41 | locus YDR388W, stronger effect = lower value 0.71 | locus YDR392W, strain spt3, stronger effect = lower value 0.335 | locus YDR502C, strain sam2, stronger effect = lower value 0.546 | locus YEL003W, strain gim4, stronger effect = lower value 0.867 | locus YEL061C, strain CIN8, stronger effect = lower value 0.449 | locus YER015W, strain faa2, stronger effect = lower value 0.892 | locus YER110C, stronger effect = lower value 0.544 | locus YER155C, strain BEM2 (second series), stronger effect = lower value 0.249 | locus YER155C, strain BEM2, stronger effect = lower value 0.304 | locus YER167W, strain BCK2, stronger effect = lower value 0.367 | locus YGL078C, strain dbp3, stronger effect = lower value 0.864 | locus YGL086W, strain mad1, stronger effect = lower value 0.439 | locus YGL240W, strain doc1, stronger effect = lower value 0.789 | locus YGL248W, strain PDE1, stronger effect = lower value 0.612 | locus YGL253W, strain hxk2, stronger effect = lower value 0.824 | locus YGR135W, strain pre9, stronger effect = lower value 0.533 | locus YGR229C, strain SMI1, stronger effect = lower value 0.144 | locus YGR252W, strain gcn5, stronger effect = lower value 0.446 | locus YHR030C, strain SLT2, stronger effect = lower value 0.0615 and 0.831 | locus YHR079C, strain IRE1 (second series), stronger effect = lower value 0.646 | locus YHR094C, strain hxt1, stronger effect = lower value 0.765 | locus YHR129C, strain ARP1, stronger effect = lower value 0.474 | locus YHR142W, strain chs7, stronger effect = lower value 0.692 | locus YHR200W, strain rpn10, stronger effect = lower value 0.804 | locus YIL066C, strain RNR3, stronger effect = lower value 0.188 | locus YIL073C, strain SPO22, stronger effect = lower value 0.535 | locus YIL125W, strain kgd1, stronger effect = lower value 0.796 | locus YIR030C, strain dcg1, stronger effect = lower value 0.615 | locus YJL095W, strain BCK1 (second series), stronger effect = lower value 0.704 | locus YJL095W, strain BCK1, stronger effect = lower value 0.0726 and 0.863 | locus YJL129C, strain trk1, stronger effect = lower value 0.755 | locus YJL134W, strain LCB3, stronger effect = lower value 0.868 | locus YJL164C, strain tpk1, stronger effect = lower value 0.863 | locus YJL166W, strain qcr8, stronger effect = lower value 0.822 | locus YJL168C, strain set2, stronger effect = lower value 0.826 | locus YJL187C, strain SWE1 (second series), stronger effect = lower value 0.612 | locus YJL187C, strain SWE1, stronger effect = lower value 0.917
